The text below walks through data of the supplement of paper PMC10121225.

Structures can show the parent of a compound that is named as a salt.
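Also: immunostained co-cultures imaged by high-content microscopy, Z-score per plate against mean and SD of 0.1% DMSO wells, compounds added on differentiation day 18, analysed day 21.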

The test deals with hN + hpA co-culture (H1 iNGN2 human neurons + human primary astrocytes). In words: presynaptic density (SYNAPSIN1 puncta per MAP2 neurite area), Z-score vs DMSO controls; higher = more presynaptic puncta (synapse-promoting). To be noted: 3 µM; 72 h.
With `CC(C)c1cc(-c2n[nH]c(=O)n2-c2ccc3c(ccn3C)c2)c(O)cc1O` [Ganetespib (STA-9090)], the “presynaptic density (Z-score)” value was found to be 2.03.

`O=S(=O)(c1ccccc1)c1cnc2c(N3CCNCC3)cccc2c1`: the “presynaptic density (Z-score)” value was -0.943.

As to `CC1(C)CCC(c2ccc(Cl)cc2)=C(CN2CCN(c3ccc(C(=O)NS(=O)(=O)c4ccc(N[C@H](CCN5CCOCC5)CSc5ccccc5)c(S(=O)(=O)C(F)(F)F)c4)cc3)CC2)C1`, the “presynaptic density (Z-score)” value amounted to 0.29.

As to `O=c1cc(-c2cccc3c2Sc2ccccc2S3)oc(N2CCOCC2)c1`, the “presynaptic density (Z-score)” value was -0.963.

With `CC(C)NCC(O)COc1cccc2ccccc12` (stereo unspecified) [Propranolol HCl], the “presynaptic density (Z-score)” value stood at 0.278.

For the compound `CCN(Cc1ccncc1)C(=O)C(CO)c1ccccc1` (stereo unspecified) [Tropicamide], the “presynaptic density (Z-score)” value was -0.597.

With `CCNC(=O)c1noc(-c2cc(C(C)C)c(O)cc2O)c1-c1ccc(CN2CCOCC2)cc1`, the “presynaptic density (Z-score)” value stood at 3.55.

On to `Cc1cn(-c2cc(NC(=O)c3ccc(C)c(Nc4nccc(-c5cccnc5)n4)c3)cc(C(F)(F)F)c2)cn1` [Nilotinib (AMN 107 or Tasigna)], for which the “presynaptic density (Z-score)” value is -1.02.

In the case of `O=C(Nc1cccc(Nc2ncc(Br)c(NCCc3cnc[nH]3)n2)c1)N1CCCC1`, the “presynaptic density (Z-score)” value was -0.439.

Consider `c1ccc(CC2=NCCN2)cc1` [Tolazoline HCl], for which the “presynaptic density (Z-score)” value was -0.161. Regarding `C=C[C@@]1(C)CC(=O)[C@]2(O)[C@@]3(C)[C@@H](O)CCC(C)(C)[C@@H]3[C@H](O)[C@H](OC(C)=O)[C@@]2(C)O1` [Forskolin], the “presynaptic density (Z-score)” value was found to be 0.455. In the case of `CC(=O)c1cc([N+](=O)[O-])c(Sc2ccc(F)cc2F)s1` it was 0.25. For `Nc1cccc(-c2cc3c(Oc4cccc(O)c4)ncnc3[nH]2)c1`, the “presynaptic density (Z-score)” value worked out at 0.148. Turning to `CN(Cc1cnc2nc(N)nc(N)c2n1)c1ccc(C(=O)N[C@@H](CCC(=O)O)C(=O)O)cc1` [Methotrexate], the “presynaptic density (Z-score)” value was -0.494. With `FC(F)(F)c1ccc(/C=C/c2nc(COc3ccc(CCCCn4ccnn4)cc3)co2)cc1` [Mubritinib (TAK 165)], the “presynaptic density (Z-score)” value is -3.36.

On to `COc1cc2c(cc1-c1c(C)noc1C)ncc1[nH]c(=O)n([C@H](C)c3ccccn3)c12` [I-BET 151 hydrochloride], for which the “presynaptic density (Z-score)” value worked out at 3.55. As to `CCOc1nc2cccc(C(=O)O)c2n1Cc1ccc(-c2ccccc2-c2nnn[nH]2)cc1` [Candesartan], the “presynaptic density (Z-score)” value came to 0.323.

As for `CNC(=C[N+](=O)[O-])NCCSCc1ccc(CN(C)C)o1` [Ranitidine], the “presynaptic density (Z-score)” value is -0.33. With `C[C@@H](Oc1cc(-n2cnc3ccc(CN4CCN(C)CC4)cc32)sc1C(N)=O)c1ccccc1C(F)(F)F`, the “presynaptic density (Z-score)” value was -1.83. In the case of `NC(=O)c1cccc(-c2cc(Nc3ccc(OC(F)(F)F)cc3)ncn2)c1`, the “presynaptic density (Z-score)” value is -1.31. Consider `C[C@@H]1CN(CC(=O)Nc2ccc3c(c2)Cc2cccc(-c4cc(=O)cc(N5CCOCC5)o4)c2S3)C[C@H](C)O1`, for which the “presynaptic density (Z-score)” value was -1.12. In the case of `O=C(CCCCCCC(=O)Nc1ccc([C@H]2O[C@@H](CSc3nc(-c4ccccc4)c(-c4ccccc4)o3)C[C@@H](c3ccc(CO)cc3)O2)cc1)NO` [Tubacin], the “presynaptic density (Z-score)” value is 0.79. In the case of `CN(C)CCc1c[nH]c2ccc(Cn3cncn3)cc12`, the “presynaptic density (Z-score)” value is -0.227. In the case of `CCC(=O)NCC[C@@H]1CCc2ccc3c(c21)CCO3` it was -1.53; in that of `Cc1ccc(S(=O)(=O)OCC(=O)Nc2ccc(C(=O)O)c(O)c2)cc1`, -0.554. On to `COc1cc2c(Nc3ccc(NC(=O)c4ccccc4)cc3)ncnc2cc1OCCCN1CCOCC1`, for which the “presynaptic density (Z-score)” value was -1.71. Consider `OC(CNCC(O)C1CCc2cc(F)ccc2O1)C1CCc2cc(F)ccc2O1` (stereo unspecified) [Nebivolol], for which the “presynaptic density (Z-score)” value is -0.196. Consider `CC(C)NC[C@@H](C(=O)N1CCN(c2ncnc3c2[C@H](C)C[C@H]3O)CC1)c1ccc(Cl)cc1`, for which the “presynaptic density (Z-score)” value is -0.322. In the case of `CC(C)(C)n1nc(-c2ccc(Cl)cc2)c2c(N)ncnc21`, the “presynaptic density (Z-score)” value was found to be 0.793. In the case of `O=C(O)/C=C/c1ccc(Cn2ccnc2)cc1` [Ozagrel HCl], the “presynaptic density (Z-score)” value is -0.679. In the case of `C#CCN[C@@H]1CCc2ccccc21` [Rasagiline Mesylate], the “presynaptic density (Z-score)” value was 0.0894. `CCCCOc1ccc(C(=O)Nc2ccc(F)cc2F)cc1`: the “presynaptic density (Z-score)” value amounted to 0.219. In the case of `CC[C@H](C)C(=O)O[C@H]1C[C@@H](C)C=C2C=C[C@H](C)[C@H](CC[C@@H]3C[C@@H](O)CC(=O)O3)[C@H]21` it was 1.56. `COc1cc2c(N3CCN(C(=O)Nc4ccc(OC(C)C)cc4)CC3)ncnc2cc1OCCCN1CCCCC1`: the “presynaptic density (Z-score)” value is -0.158. `CCN1CCCC1CNC(=O)c1cc(S(N)(=O)=O)ccc1OC` (single isomer, unassigned; (-)) [(-)-Sulpiride]: the “presynaptic density (Z-score)” value is -1.09.

Regarding `NC1(c2ccc(-c3nc4ccn5c(=O)[nH]nc5c4cc3-c3ccccc3)cc2)CCC1`, the “presynaptic density (Z-score)” value is -1.01.
